Molecules are shown by their SMILES. “And” between values parts separate entries of the source, which are not always exact repeats. Equal entries are not always repeated. Inconclusive results are not listed. Some compounds were tested as several samples or in several runs, with calls that do not always agree. The source made the active and inactive calls. The call rests on the fitted dose curve; in most records, active means well fitted curve in the direction sought with a large enough effect in the repeat runs; inconclusive means weak or mixed curves; inactive means no such curve, though single readings can be large; an effect the other way counts as inactive or inconclusive. Non-standard residues stand in square brackets, D forms with d. Residues, ends and D or L forms follow the SMILES beside them. Orn = NCCC[C@H](N)C(=O)O

In PubChem BioAssay (Tox21) one finds max activation and Potency data, which are given here for 27 compounds.

The target in experiment [1] is Nuclear receptor subfamily 1 group I member 2 (Rattus norvegicus) (UniProt Q9R1A7). The experiment is described as follows: Rat pregnane X receptor (rPXR) activation by small molecules, qHTS assay (AID 1346983). Further: nearly all actives have a fitted effect of over 20% in size. The note with it: rPXR luciferase reporter cells, One-Glo luminescence, 24 h; max activation: stronger effect = higher value. Put shortly: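 Cell-based rPXR activation assay: rPXR cells, 2,000 per well, rested 5hr at 37 C, then exposed to compounds in DMSO for 24 hr at 37 C. Luciferase activity read by One-Glo luminescence after 30 min at room temperature.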
Background: In qHTS, concentration-response curves come from the screen itself.

The target of experiment [2] is Nuclear receptor subfamily 1 group I member 2 (Homo sapiens) (UniProt O75469). Put plainly: CYP3A4 induction through human pregnane X receptor (PXR) by small molecules, qHTS assay (AID 1346984). Further: nearly all actives have a fitted effect of over 40% in size. Further: potency means the concentration at half of the fitted maximal effect. The note with it: DPX-2 HepG2 PXR, CYP3A4-luciferin luminescence, 24 h; series mostly up to 46.1 µM. Put shortly:
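Cells (DPX-2; HepG2 with PXR element plus CYP3A4-promoter luciferase) settled 5hr, then were treated 24hr at 37C. A 3hr, 3uM-final Luciferin-IPA step preceded luminescence measurement with One-Glo.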

The target is the same in experiment [3]. Put plainly: Human pregnane X receptor (PXR) activation by small molecules, qHTS assay (AID 1346985). Further: nearly all actives have a fitted effect of over 40% in size. Further: potency means the concentration at half of the fitted maximal effect. The settings on record: DPX-2 HepG2 CYP3A4-luciferase, 24 h; series mostly up to 38.3 µM. The gist of the method: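 DPX-2 cells (HepG2 co-transfected with a PXR response element and a CYP3A4-promoter luciferase construct) were seeded at 2,000 per well, rested 5 hr at 37C, then exposed to DMSO-dissolved compounds for 24 hr. Activation was read as luciferase luminescence.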
On the % scale 0 is the no-effect control and ±100 the full control effect.

Nuclear receptor subfamily 1 group I member 2 (Rattus norvegicus), sequence (Q9R1A7 whole entry, looked up): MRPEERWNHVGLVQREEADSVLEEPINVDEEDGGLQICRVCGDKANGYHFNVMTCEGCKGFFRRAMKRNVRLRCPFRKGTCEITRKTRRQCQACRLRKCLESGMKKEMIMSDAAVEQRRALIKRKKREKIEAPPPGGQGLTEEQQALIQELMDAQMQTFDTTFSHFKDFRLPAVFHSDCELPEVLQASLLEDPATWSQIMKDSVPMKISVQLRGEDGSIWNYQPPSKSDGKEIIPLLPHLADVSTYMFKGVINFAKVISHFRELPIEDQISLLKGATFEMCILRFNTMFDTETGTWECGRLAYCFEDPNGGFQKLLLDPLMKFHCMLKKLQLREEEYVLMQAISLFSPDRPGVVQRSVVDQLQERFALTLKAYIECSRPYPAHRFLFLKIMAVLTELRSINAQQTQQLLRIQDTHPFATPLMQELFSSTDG

With `CC[C@@H](C(=O)[C@@H](C)[C@@H](O)[C@H](C)CCc1ccc(C)c(O)c1C(=O)O)[C@H]1O[C@](CC)([C@H]2CC[C@](O)(CC)[C@H](C)O2)C[C@@H]1C`, in experiment [1], the max activation is -6.82% (inactive). Moreover, in experiment [2], the Potency entry was “inactive”. Moreover, the Potency in experiment [3] is 8.91 µM (active).
On the same counts, the results for `CCN(CC)CCOC[C@H]1O[C@@H](O)[C@H](OCCN(CC)CC)[C@@H](O)[C@@H]1O` are -3.03% (inactive), “inactive” and “inactive”.
For `C=C1[C@@H]2CC[C@@H](C2)C1(C)C`, in that order: -3.65% (inactive), “inactive” and “inactive”.
For `CCN(CC)C(=O)c1cccnc1`, in that order: -3.83% (inactive), “inactive” and “inactive”.
On to `CCCCCCCCCCCCCCCC[n+]1ccccc1`, for which the max activation in experiment [1] is -15.5% (inactive).
`CCN(CC)CC#CCOC(=O)C(O)(c1ccccc1)C1CCCCC1` (configuration not stated): the max activation in experiment [1] was 13% (inactive). In addition, the Potency is 8.91 µM (active) in experiment [2] and 17.8 µM (active) in experiment [3].
Take `O=C(O)c1ccccc1O`: in experiment [1], the max activation is -4.21% (inactive).
Regarding `CC(C)CCC[C@@H](C)[C@H]1CC[C@H]2[C@@H]3CC[C@@H]4C[C@H](O)CC[C@]4(C)[C@H]3CC[C@]12C`, the max activation in experiment [1] was -7.28% (inactive). Moreover, the Potency result in experiment [2] and in experiment [3] was “inactive” throughout.
With `C[S+](CC[C@H](N)C(=O)O)C[C@H]1O[C@@H](n2cnc3c(N)ncnc32)[C@H](O)[C@@H]1O` (some centres not stated), in experiment [1], the max activation was -2.9% (inactive) and 0.617% (inactive). Moreover, the Potency entry in experiment [2] and in experiment [3] was “inactive” throughout.
Take `N[C@H](CO)C(=O)O`: in experiment [1], the max activation was -0.898% (inactive). Further, the Potency entry in experiment [2] and in experiment [3] was “inactive” each time.
Regarding `C=CC1=C(C(=O)O)N2C(=O)[C@@H](NC(=O)/C(=N/OCC(=O)O)c3csc(N)n3)[C@H]2SC1` (stereo in doubt), in experiment [1], the max activation was -1.86% (inactive). Further, the Potency result in experiment [2] and in experiment [3] was “inactive” throughout.
As for `Cc1cc(C(=O)NCCc2ccc(S(=O)(=O)NC(=O)NN3CCCCCC3)cc2)no1`, the max activation in experiment [1] is -0.977% (inactive). In addition, the Potency entry in experiment [2] and in experiment [3] was “inactive” throughout.
Consider `NC[C@@H]1CC[C@@H](N)[C@@H](O[C@H]2[C@H](O)[C@@H](O[C@H]3O[C@H](CO)[C@@H](O)[C@H](N)[C@H]3O)[C@H](N)C[C@@H]2N)O1`, for which the max activation in experiment [1] is -0.783% (inactive). The Potency result in experiment [2] and in experiment [3] was “inactive” in each case.
Regarding `NC(N)=NCC1COC2(CCCCC2)O1` (configuration not stated), the max activation in experiment [1] is -2.55% (inactive). The Potency entry in experiment [2] and in experiment [3] was “inactive” throughout.
`O=C(O)COc1ccc(C(=O)c2cccs2)c(Cl)c1Cl`: the max activation in experiment [1] was -1.39% (inactive) and -4.28% (inactive). In addition, the Potency result in experiment [2] and in experiment [3] was “inactive” each time.
Turning to `CO/N=C(\C(=O)N[C@@H]1C(=O)N2C(C(=O)O)=C(CSc3cnns3)CS[C@H]12)c1csc(N)n1`, the max activation in experiment [1] was -0.96% (inactive). For the same compound, the Potency result in experiment [2] and in experiment [3] was “inactive” in each case.
In the case of `O=C(O)c1cc(O)c2c(c1)[C@H]([C@H]1c3cc(C(=O)O)cc(O)c3C(=O)c3c(O[C@@H]4O[C@H](CO)[C@@H](O)[C@H](O)[C@H]4O)cccc31)c1cccc(O[C@@H]3O[C@H](CO)[C@@H](O)[C@H](O)[C@H]3O)c1C2=O`, the max activation in experiment [1] was -0.0362% (inactive). In addition, the Potency entry in experiment [2] and in experiment [3] was “inactive” each time.
For `CN(C)CCc1c[nH]c2ccc(Cn3cncn3)cc12`, in experiment [1], the max activation is -1.87% (inactive). The Potency result in experiment [2] and in experiment [3] was “inactive” each time.
Turning to `CC(=O)Oc1cc(C(F)(F)F)ccc1C(=O)O`, the max activation in experiment [1] was 2.94% (inactive). For the same compound, the Potency entry in experiment [2] and in experiment [3] was “inactive” each time.
Regarding `NC(=O)CC[C@@H]1NC(=O)[C@H](Cc2ccccc2)NC(=O)[C@H](Cc2ccc(O)cc2)NC(=O)[C@@H](N)CSSC[C@@H](C(=O)N2CCC[C@H]2C(=O)N[C@@H](CCCN=C(N)N)C(=O)NCC(N)=O)NC(=O)[C@H](CC(N)=O)NC1=O`, in experiment [1], the max activation is -0.0397% (inactive). The Potency entry in experiment [2] and in experiment [3] was “inactive” throughout.
Take `CCCCCCCCCCCCCC(=O)OCC(COP(=O)([O-])OCC[N+](C)(C)C)OC(=O)CCCCCCCCCCCCC` (configuration not stated): the max activation in experiment [1] was -1.21% (inactive). Moreover, the Potency result in experiment [2] and in experiment [3] was “inactive” throughout.
Turning to `CC[C@H]1OC(=O)C[C@@H](O)[C@H](C)[C@@H](O[C@@H]2O[C@H](C)[C@@H](O[C@H]3C[C@@](C)(O)[C@@H](O)[C@H](C)O3)[C@H](N(C)C)[C@H]2O)[C@@H](CC=O)C[C@@H](C)C(=O)/C=C/C(C)=C/[C@@H]1CO[C@@H]1O[C@H](C)[C@@H](O)[C@@H](OC)[C@H]1OC`, the max activation in experiment [1] was 0.133% (inactive). Besides, the Potency result in experiment [2] and in experiment [3] was “inactive” in each case.
Turning to `CC[C@H]1OC(=O)[C@H](C)C(=O)[C@H](C)[C@@H](O[C@@H]2O[C@H](C)C[C@H](N(C)C)[C@H]2O)[C@](C)(OC)C[C@@H](C)C(=O)[C@H](C)[C@H]2N(CCCCn3cnc(-c4cccnc4)c3)C(=O)O[C@]12C`, in experiment [1], the max activation was 2.76% (inactive). The Potency result in experiment [2] is “inactive and 501 nM (active)”; in experiment [3], “inactive and 794 nM (active)”.
For `CC(C)C[C@@H]1NC(=O)[C@H](CCCN)NC(=O)[C@H](C(C)C)NC(=O)[C@@H]2CCCN2C(=O)[C@@H](Cc2ccccc2)NC(=O)[C@H](CC(C)C)NC(=O)[C@H](CCCN)NC(=O)[C@H](C(C)C)NC(=O)[C@@H]2CCCN2C(=O)[C@@H](Cc2ccccc2)NC1=O` (cyclo(V[Orn]L[dF]PV[Orn]L[dF]P)), in experiment [1], the max activation is -16.3% (inactive). Moreover, the Potency entry in experiment [2] and in experiment [3] was “inactive” each time.
For the compound `CCC(O)c1ccccc1` (configuration not stated), the max activation in experiment [1] is -2.74% (inactive). Further, the Potency result in experiment [2] and in experiment [3] was “inactive” each time.
With `N[C@@H](Cc1cnc[nH]1)C(=O)O`, the max activation in experiment [1] is -4.66% (inactive). Besides, the Potency entry in experiment [2] and in experiment [3] was “inactive” in each case.
On to `CO/N=C(\C(=O)N[C@@H]1C(=O)N2C(C(=O)O)=C(C[N+]3(C)CCCC3)CS[C@H]12)c1csc(N)n1`, for which the max activation in experiment [1] was -0.506% (inactive). Further, the Potency result in experiment [2] and in experiment [3] was “inactive” throughout.
